From PubChem
Pol eta inh-1 = inhibitors of human DNA polymerase eta; Q9Y253; recombinant Pol eta, fluorescent DNA replication assay; Potency, µM (highest dose often 114 µM), for the others: at the highest dose activity change, negative = inhibition, usual class: inhibitors; 390,000 compounds, 1.2% hits; AID 588591; further: potency means the concentration at half of the fitted maximal effect; on the % scale 0 is the no-effect control and ±100 the full control effect
Target sequence (Q9Y253 whole entry, looked up): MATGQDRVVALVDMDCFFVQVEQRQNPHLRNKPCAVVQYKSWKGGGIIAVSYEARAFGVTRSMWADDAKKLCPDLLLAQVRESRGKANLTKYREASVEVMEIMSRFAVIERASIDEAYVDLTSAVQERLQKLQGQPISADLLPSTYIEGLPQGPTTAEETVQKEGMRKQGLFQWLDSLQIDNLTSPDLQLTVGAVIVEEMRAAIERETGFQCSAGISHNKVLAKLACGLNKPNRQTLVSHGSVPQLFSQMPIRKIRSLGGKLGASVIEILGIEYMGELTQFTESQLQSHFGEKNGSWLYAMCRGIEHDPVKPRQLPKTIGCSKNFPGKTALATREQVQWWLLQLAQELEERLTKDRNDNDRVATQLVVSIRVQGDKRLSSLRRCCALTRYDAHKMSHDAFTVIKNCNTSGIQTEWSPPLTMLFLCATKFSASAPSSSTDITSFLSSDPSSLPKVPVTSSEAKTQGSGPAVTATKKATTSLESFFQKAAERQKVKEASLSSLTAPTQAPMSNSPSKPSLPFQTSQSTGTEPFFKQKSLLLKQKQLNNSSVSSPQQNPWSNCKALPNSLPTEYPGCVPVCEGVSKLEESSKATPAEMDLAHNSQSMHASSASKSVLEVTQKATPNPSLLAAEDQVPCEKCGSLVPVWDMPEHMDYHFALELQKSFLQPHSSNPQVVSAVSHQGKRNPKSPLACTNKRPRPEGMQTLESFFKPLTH
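Pol eta (10 nM) was preincubated with compounds for 15 min at room temperature, after which fluorescent replication substrate (50 nM final) was added to start the reaction. Fluorescence was read kinetically at 0 and 10 min.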
APE1 inh = APE1 (human) endonuclease inhibition. AID 2517. 350,000 compounds, 0.35% hits. Potency, µM (titrated, usually from 65.8 µM), inactives show at the highest dose activity change, negative = inhibition, actives largely listed as inhibitors. P27695. recombinant APE1, TAMRA/BHQ-2 abasic DNA cleavage fluorescence;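 further: potency means the concentration at half of the fitted maximal effect; plate controls were vehicle for no effect and reference inhibitor for full effect; nearly all actives have a fitted effect of over 55% in size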
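Readout is kinetic fluorescence (ex 525, em 598 nm) from cleavage of 50 nM TAMRA/BHQ-2 THF abasic duplex by 0.75 nM APE1, compound added 15 min beforehand at RT.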
Pol kappa inh-1 = DNA polymerase kappa (human) inhibition; Q9UBT6; purified Pol kappa, fluorescent DNA synthesis assay, 10 min; Potency, µM (top dose mostly 107 µM), for the others: at the highest dose activity, negative = inhibition, actives largely listed as inhibitors; 400,000 compounds, 0.53% hits; AID 588579; further: potency means the concentration at half of the fitted maximal effect; on the % scale 0 is the no-effect control and ±100 the full control effect
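Activity was followed as the change in fluorescence between reads at 0 and 10 min after starting the reaction with 50 nM substrate. Beforehand, 10 nM polymerase had been preincubated with compound for 15 min at room temperature.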
POLI inh = DNA polymerase iota (human) inhibition; Q9UNA4; Pol iota fluorescent replication assay, 10 min; Potency, µM (top dose mostly 115 µM), for the others: at the top dose activity, negative = inhibition, usual class: inhibitors; 390,000 compounds, 1% hits; further: potency means the concentration at half of the fitted maximal effect
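Fluorescent replication assay read twice, at 0 min and 10 min after adding 50 nM (final) substrate. Enzyme (10 nM) and compounds were first incubated 15 min at room temperature; enzyme-free buffer wells were negative controls.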
GLS inh = inhibitors of human glutaminase (GLS); 410,000 compounds, 0.21% hits; GLS enzymatic activity, qHTS titration; O94925; Potency, µM (series often up to 45.5 µM), for the others: at the top dose activity change, negative = inhibition, usual class: inhibitors; AID 624170; further: potency means the concentration at half of the fitted maximal effect; on the % scale 0 is the no-effect control and ±100 the full control effect
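Coupled fluorescence readout: glutamate oxidase/HRP/Amplex Red detect glutamate formed by hKGA from L-glutamine (1 mM solution added). Buffer 45 mM KH2PO4 pH 8.2, 0.02% Tween-20; reads at t0 and 30 min RT.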
Pol beta inh = DNA polymerase beta (human) inhibition | P06746 | Pol beta primer extension/strand displacement, fluorescence kinetic | Potency, µM (highest dose often 114 µM), inactives show at the highest dose activity change, negative = inhibition, actives largely listed as inhibitors | 340,000 compounds, 1.3% hits | AID 485314; further: potency means the concentration at half of the fitted maximal effect; on the % scale 0 is the no-effect control and ±100 the full control effect
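Homogeneous kinetic assay of primer extension and strand displacement by 10 nM Pol beta, preincubated 15 min at room temperature with compound before 50 nM substrate (final) was added. Read at 0 and 10 min; four-parameter Hill fit.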
PGK validate = blocks T. brucei phosphoglycerate kinase; 500 compounds, 79% hits; AID 686980; TbPGK coupled GAPDH assay, Kinase-Glo luminescence; shares compounds with Pol kappa inh-1; Potency, µM (top dose mostly 57.5 µM), inactives show at the highest dose activity change, negative = inhibition, most hits filed as inhibitors; further: potency means the concentration at half of the fitted maximal effect; on the % scale 0 is the no-effect control and ±100 the full control effect; nearly all actives have a fitted effect of over 65% in size
Pol iota confirm = Confirm cherry-picked inhibitors of human polymerase iota | shares compounds with Pol kappa inh-1 | Potency, µM, actives largely listed as inhibitors | Pol iota primer extension, TAMRA/BHQ fluorescence | 1,500 compounds, 77% hits | AID 720496; further: potency means the concentration at half of the fitted maximal effect
GALK inh confirm = galactokinase (human) inhibition, confirmation. shares compounds with Pol eta inh-1. purified GALK, Kinase-Glo ATP depletion luminescence. 150 compounds, 70% hits. Potency, µM (titrated, usually from 115 µM), for the others: at the highest dose activity, negative = inhibition, hits mostly inhibitors
Redox cycling = counter-screen for GALK inhibitors: redox cycling H2O2 generation; shares compounds with Pol eta inh-1; Phenol red-HRP H2O2 redox cycling, absorbance 600 nm; Potency, µM (highest dose often 115 µM), for the others: at the top dose activity change, negative = H2O2 signal, usual class: inhibitors; 150 compounds, 40% hits; AID 2035
HEK293 tox = HEK-293 cytotoxicity, GALK inhibitor secondary; shares compounds with Pol eta inh-1; HEK-293 viability, ATP luminescence (CellTiter-Glo), 24/48 h; Potency, µM (series often up to 46.1 µM), inactives show top-dose activity change, negative = cytotoxicity, hits mostly inhibitors; 170 compounds, 10% hits; AID 2547; further: potency means the concentration at half of the fitted maximal effect; on the % scale 0 is the no-effect control and ±100 the full control effect
Pol kappa inh-2 = Pol kappa (human) inhibition, cherry-pick confirmation. shares compounds with Pol eta inh-1. purified Pol-kappa, fluorescent strand-displacement substrate. Potency, µM, actives largely listed as inhibitors. 920 compounds, 76% hits. AID 720501; further: potency means the concentration at half of the fitted maximal effect
Pol eta inh-2 = Pol eta (human) inhibition, cherry-pick confirmation; 2,600 compounds, 64% hits; Potency, µM, usual class: inhibitors; Pol eta primer extension, TAMRA/BHQ fluorescence, 10 min; shares compounds with Pol eta inh-1; further: potency means the concentration at half of the fitted maximal effect
Starred values were filed as active, the others as inactive; ? = inconclusive; · = not tested or not shown; ! = a repeat was not active; [ ] = remark or other dose. Shown are actives, neighbours in structure and some others; about 2.4% of the full set was active somewhere. The call rests on the fitted dose curve; in most records, active means well fitted curve in the direction sought with a large enough effect; inconclusive means small, poorly fitted or top-dose-only effect, or another doubt; inactive means no such curve, though single readings can be large; an effect the other way counts as inactive or inconclusive.

SMILES | Pol eta inh-1 | APE1 inh | Pol kappa inh-1 | POLI inh | GLS inh | Pol beta inh | Pol iota confirm | Pol eta inh-2 | others
CC(NC(=O)COC(=O)c1cc([N+](=O)[O-])ccc1N1CCOCC1)c1ccccc1 (stereo unspecified) | -21.3% | 20.2% | -5.2% | 22.4% | -2.3% | -0.8% | · | ·
O=C(O)c1ccccc1-c1c2cc(I)c(=O)c(I)c-2oc2c(I)c(O)c(I)cc12 | 15.8µM* | 25.1µM* | 22.4µM* | 12.6µM* | ? | · | 18.9* | 67.5* | PGK validate=10.3µM*;Pol kappa inh-2=29.9*
N/C(=N\c1nc2ccccc2o1)NC(=O)/C=C/c1ccccc1 | -6.1% | -1.8% | -7.6% | 25.1% | 0.9% | 0.9% | · | ·
Cc1ccc(-n2cccc2/C=C2\C(=N)N3N=C(c4ccco4)SC3=NC2=O)cc1 | 14.1µM* | 10µM* | ? | 20µM* | ? | 10µM* | ? | 75.7*
CC(C)(CS(=O)(=O)[O-])NC(=O)CC[N+](C)(C)CCO | 0.794µM* | 6.31µM* | 22.4µM* | 1.41µM* | -11.4% | 2µM* | · | 8.49* | PGK validate=3.26µM*
CCc1ccc([C@@H]2CC=C(C(=O)O)[C@H](c3ccccc3)N2S(=O)(=O)c2ccc(C)cc2)cc1 | 1.6% | -7.1% | -24.9% | -12.9% | 37.5% | · | · | ·
COc1ccc(C(=O)Nc2ccc(Br)cc2F)cc1S(=O)(=O)N1CCCC1 | ? | 10.7% | -7.5% | 13.3% | 1.5% | · | · | ·
COc1ccc(CCNC(=O)Cn2nc(C)c3c(C)n(-c4ccc(C)cc4)nc3c2=O)c(OC)c1 | ? | -23.8% | -23.1% | ? | -5.8% | 35.5µM* | 67* | 84.9* | Pol kappa inh-2=26.7*
CCc1nnc(NC(=O)c2sc3nc4cc(C)ccc4cc3c2N)s1 | 89.1µM* | -3.6% | -19.9% | 11.0% | -4.2% | 3.0% | 42.3* | 67.5*
N#CC1=C2SCN(Cc3ccco3)CN2C(=O)CC1c1ccccc1F (stereo unspecified) | -5.0% | 6.3% | 0.9% | 5.9% | -2.8% | -3.3% | · | ·
CC(=O)Nc1sc2c(c1C#N)CCCCC2 | -10.7% | 1.3% | -2.7% | -1.5% | 2.4% | 16.5% | · | ·
O=c1c(-c2ccc(O[C@@H]3O[C@H](CO)[C@@H](O)[C@H](O)[C@H]3O)cc2)coc2cc(O)cc(O)c12 | · | ? | -10.7%[19.4 µM] | · | · | · | · | ·
O=C(N/N=C\c1ccc[nH]1)C1COc2ccccc2O1 (stereo unspecified) | -3.6% | 1.4% | -0.6% | 30.3% | 10.9% | 27.7% | · | ·
Nc1nc(SCC(=O)Nc2ccccc2)[nH]c(=O)c1NC(=O)c1cccs1 | -19.2% | -3.7% | 6.0% | 31.5% | 24.9% | ? | · | ·
COc1cc(OC)c(-c2nn3c(-c4n[nH]c5c4CCC5)nnc3s2)cc1OC | · | · | -9.2% | -16.0% | · | · | · | ·
CCCC[C@@H]1CNCCN1CC1(c2ccccc2)CC1 | -2.5% | 13.1% | -7.6% | -21.3% | 14.1% | · | · | ·
O=C1C(SCCO)=C(SCCO)C(=O)c2ccccc21 | 15.8µM* | ? | ? | 1.12µM*! | ? | 5.5%[57.1 µM] | 23.8* | 23.9* | GALK inh confirm=18.8µM*;Redox cycling=10.6µM*;HEK293 tox=?
Cc1c(Cl)cccc1-c1ccc(/C=N/n2cnnc2)o1 | 3.8% | 0.9% | 6.1% | 4.0% | 17.9% | 0.3% | · | ·
Cc1ccc(NC(=O)CN2C(=O)N/C(=C\c3cccn3-c3ccc(C(=O)NC#N)cc3)C2=O)cc1 | · | · | · | · | · | · | 37.7* | 42.6*
c1nc(N2CCOCC2)c2[nH]cnc2n1 | -7.1% | · | -9.1% | 6.5% | -9.8% | · | · | ·
CSc1nsc(/C=C/Nc2ccc(C(=O)O)cc2)c1C#N | 28.2µM* | ? | -8.8%[60.1 µM] | 56.5% | -20.9% | 31.6µM* | 75.2* | 42.6*
CN1/C(=C\C=C2/SC(=S)NC2=O)C(C)(C)c2ccccc21 | 79.4µM* | 25.1µM* | 44.7µM* | 28.2µM* | -21.6% | 22.4µM* | 75.2* | 75.7* | Pol kappa inh-2=37.7*
CC1=NN(c2nc(-c3ccc(C#N)cc3)cs2)C(=O)C1 | -17.7% | 7.5% | -6.1% | 33.5% | -2.5% | 12.8% | · | ·
C[n+]1cccc2c(Br)ccc([O-])c21 | 20µM* | -10.7% | -37.0% | ? | -16.4% | 28.2µM* | 18.9* | 23.9* | GALK inh confirm=47.3µM*;Redox cycling=21.1µM*;HEK293 tox=-6.8%
CC(C1SC(=S)NC1=O)C1SC(=S)NC1=O (stereo unspecified) | 5.01µM* | · | · | · | -18.5% | · | 42.3* | 9.53* | Pol kappa inh-2=16.8*
NS(=O)(=O)c1ccc(NNC(=O)c2ccccc2C(=O)O)cc1 | -18.6% | 3.2% | 2.7% | 38.4% | 6.1% | 6.7% | · | ·
O=C(O)c1ccc(-n2cccc2/C=C2\SC(=O)N(Cc3ccc(Br)cc3)C2=O)cc1 | · | · | · | · | · | · | 75.2* | 75.7*
